Experimental data taken from the supplement of paper PMC10498489.
Out of some 2,300 compounds screened, about 330 (14%) showed activity. These entries were drawn from the full list. A number with no mark means an inactive call.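 The calls were made as follows: active = median modified Z-score above 1.96; inactive = 1.96 or below.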

The compounds below were run on HepG2 Srxn1-GFP reporter cells (+30 nM CDDO-Me) (assay: Srxn1-GFP intensity median modified Z-score relative to plate median; higher = stronger NRF2 / oxidative stress reporter activation, active = hit call of the paper). Conditions: 10 µM; exposure time: 24h.
How it was run: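 In 96-well plates holding 20,000 HepG2 Srxn1-GFP BAC reporter cells per well, compound at 10 μM and an NRF2 activator at 30 nM were added together for 24 h, with DMSO at ≤0.1%, across three replicate plates. After fixation in formaldehyde and Hoechst staining, confocal images were analysed cell by cell for cytoplasmic GFP, and images containing under 100 cells were excluded. Values are replicate medians of the per-plate modified Z-score of GFP intensity, scaled by 1.4826 × median absolute deviation.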

In order of falling “Srxn1-GFP intensity median modified Z-score” value:
1. NC(=O)c1cc([N+](=O)[O-])cc([N+](=O)[O-])c1 [euspeclibcmpd211]  1.85
2. COc1ccc(C(=O)N2CCCC2=O)cc1 [euspeclibcmpd835]  1.03
3. CC1[C@H](C)OC(=O)CC(O)CC(O)CC(O)CCC(O)C(O)C[C@]2(O)CC(O)C(C(=O)O)C(CC(OC3O[C@H](C)[C@@H](O)[C@H](N)[C@@H]3O)/C=C/C=C/C=C/C=C/CC/C=C/C=C/[C@H](C)[C@H]1O)O2 (some centres not stated) [euspeclibcmpd218]  0.964
4. NC(Cc1ccc(N(CCCl)CCCl)cc1)C(=O)O (configuration not stated) [euspeclibcmpd181]  0.947
5. COc1cc2c(cc1OC)C1C(=O)c3ccc4oc(C(C)C)cc4c3O[C@@H]1CO2 (some centres not stated) [euspeclibcmpd1384]  0.895
6. COc1ccc(O)c(C(C)(C)C)c1 [euspeclibcmpd2212]  0.639
7. Cc1cc(OC(=O)N2CCCCC2)c(C(C)C)cc1[N+](C)(C)C [euspeclibcmpd1842]  0.636
8. C=C(C)C1Cc2c(ccc3c(=O)c4c(oc23)COc2cc(OC)c(OC)cc2-4)O1 (configuration not stated) [euspeclibcmpd1633]  0.389
9. NC(=O)C[S+]([O-])C(c1ccccc1)c1ccccc1 (configuration not stated) [euspeclibcmpd2299]  0.327
10. CCC(=O)O[C@H]1CCC2C3CC=C4CC(=O)CC[C@]4(C)C3CC[C@@]21C (some centres not stated) [euspeclibcmpd7]  0.269
11. c1ccc2c(c1)OCC(C1=NCCN1)O2 (configuration not stated) [euspeclibcmpd1238]  0.16
12. O=C1c2ccccc2-c2cccc3cccc1c23 [euspeclibcmpd1379]  0.148
13. CCOC(=O)C1C(C=C(C)C)C1(C)C (configuration not stated) [euspeclibcmpd1522]  0.0825
14. C[N+]12CCC(CC1)C(OC(=O)C(O)(c1ccccc1)c1ccccc1)C2 (configuration not stated) [euspeclibcmpd67]  0.0285
15. C[C@]12CCC(=O)C=C1CCc1ccc(O)cc12 [euspeclibcmpd2145]  -0.0198
16. C=C[C@H]1C[N@@]2CC[C@H]1C[C@H]2[C@H](O)c1ccnc2ccccc12 [euspeclibcmpd2388]  -0.0385
17. O=C1CCCC2C3C[C@H](CN12)[C@@H]1CCCCN1C3 (some centres not stated) [euspeclibcmpd1695]  -0.101
18. O=C(O)CCC1NCC2CC1CN1CCCCC21 (configuration not stated) [euspeclibcmpd2022]  -0.148
19. COc1cc2c(cc1OC)-c1c(oc3c4c(ccc3c1=O)OC(C(C)C)C4)CO2 (configuration not stated) [euspeclibcmpd1802]  -0.169
20. CCC1(c2ccc(N)cc2)CCC(=O)NC1=O (configuration not stated) [euspeclibcmpd20]  -0.169
21. COc1cccc([C@]2(O)CCCC[C@H]2CN(C)C)c1 [euspeclibcmpd765]  -0.221
22. Cc1[nH]c2ccccc2c1CN(C)C [euspeclibcmpd2173]  -0.24
23. CC(C)=CC1C(C(=O)OCc2cccc(Oc3ccccc3)c2)C1(C)C (configuration not stated) [euspeclibcmpd1161]  -0.28
24. CC[C@H]1C2CC3[C@@H]4N(C)c5ccccc5[C@]45C[C@@H](C2C5O)N3[C@@H]1O (some centres not stated) [euspeclibcmpd1044]  -0.296
25. CN1CCCCC1c1ccc(-c2cccnc2)nc1 (configuration not stated) [euspeclibcmpd1697]  -0.301
26. O=P1(N(CCCl)CCCl)NCCCO1 (configuration not stated) [euspeclibcmpd2335]  -0.33
27. N=c1nc[nH][nH]1 [euspeclibcmpd1771]  -0.334
28. O=C(O)CCCc1ccc(N(CCCl)CCCl)cc1 [euspeclibcmpd51]  -0.412
29. CN1C2C[C@H](OC(=O)C(CO)c3ccccc3)C[C@H]1[C@H]1OC21 (some centres not stated) [euspeclibcmpd266]  -0.44
30. CC(=O)O[C@H]1CC[C@@]2(C)C(=CCC3C2CC[C@]2(C)C(=O)CCC32)C1 (some centres not stated) [euspeclibcmpd1015]  -0.448
31. C[N+]1(C)C2CCC1CC(OC(=O)C(CO)c1ccccc1)C2 (configuration not stated) [euspeclibcmpd790]  -0.464
32. CNNC [euspeclibcmpd2278]  -0.486
33. O=[N+]([O-])O[C@H]1CO[C@H]2[C@@H]1OC[C@H]2O[N+](=O)[O-] [euspeclibcmpd166]  -0.506
34. CC1NCCc2cc(O)c(O)cc21 (configuration not stated) [euspeclibcmpd2171]  -0.549
35. O=C(O)CCCO [euspeclibcmpd2162]  -0.552
36. Cc1cccc(C)c1N=C1NCCCS1 [euspeclibcmpd416]  -0.674

With `C=C(C)[C@H]1Cc2c(ccc3c2O[C@@H]2COc4cc(OC)c(OC)cc4C2C3=O)O1` (some centres not stated) [euspeclibcmpd1688] the “Srxn1-GFP intensity median modified Z-score” value was 63.1 (active).
`COc1cc2c(cc1OC)C1C(=O)c3ccc4c(c3O[C@@H]1CO2)CC(C(C)C)O4` (some centres not stated) [euspeclibcmpd1349] was tested, and the “Srxn1-GFP intensity median modified Z-score” value was 54.1 (active).
With `O=C1C=C2C=CC3C[C@@]2(O1)[C@H]1CCCCN31` [euspeclibcmpd1211] the “Srxn1-GFP intensity median modified Z-score” value was 9.38 (active).
With `C=C/C=C\CC1=C(C)C(OC(=O)C2[C@@H](C=C(C)C)C2(C)C)CC1=O` (some centres not stated) [euspeclibcmpd1257] the “Srxn1-GFP intensity median modified Z-score” value was 2.3 (active).
For `O=[N+]([O-])O[C@@H]1CO[C@H]2[C@@H]1OC[C@@H]2O` [euspeclibcmpd605], the “Srxn1-GFP intensity median modified Z-score” value was 3.27 (active).
In the case of `C=C(C)c1cc2cc(C(C)=O)c(O)cc2o1` [euspeclibcmpd1716], the “Srxn1-GFP intensity median modified Z-score” value was 10.1 (active).
